From PubChem
MITF TRPM1 inh = inhibitors of MITF-dependent TRPM1 promoter reporter, primary screen, cell-based, SK-MEL-5, single point, luciferase; inhibition, % at 12.5 µM; AID 488899, 2010; actives 0.83% (n = 330,000); SK-MEL-5 TRPM1 promoter luciferase, 24 h;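 active means mean inhibition across replicates of 60% or more, whatever share of single replicates reaches that level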
KKLEB cytotox = cytotoxicity in KKLEB CF airway cells, primary screen, cytotoxicity control for CF NF-kB inhibitor project, cell-based, uHTS, fluorescence assay plates; KKLEB CF airway cells viability, ATPlite luminescence, overnight; hits give low values; cells stimulated with P. aeruginosa culture filtrate; activity change (cytotoxicity), % at 5 µM; actives 0.36% (n = 360,000); AID 602141, 2011;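 active means corrected activity change at or below -50% at 5 µM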
Shn3 inh set2 = reduction of Shn3 3'UTR firefly luciferase signal, primary screen, Schnurri-3 inhibitor project, cell-based, Clone20 osteoblasts, set 2. Clone20 osteoblast Shn3 3'UTR firefly luciferase, 24 h. inhibition, % at 12.5 µM. actives 0.52% (n = 360,000). AID 588674, 2011;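 active means mean inhibition of at least 75% with every replicate also reaching 75%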;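 further: 0% = median of neutral control wells and 100% = pilot-screen positive control compound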
CF NFkB inh = inhibitors of PAF-induced NF-kB signaling, primary screen, cell-based, GFP fluorescence, uHTS. KKLEB NF-kB-GFP reporter, GFP fluorescence overnight. AID 588850, 2011. actives 0.86% (n = 360,000). inhibition, % at 5 µM;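 active means at least 50% inhibition at 5 µM, scaled per plate between neutral and stimulator controls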;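 further: PAF is a Pseudomonas aeruginosa culture filtrate used as stimulus; plate controls were PAF-stimulated DMSO wells for no effect and unstimulated DMSO wells for full effect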
Peg3 prom inh = Peg3 promoter-driven luciferase inhibitors, primary screen, cell-based, HeLa, luciferase luminescence; HeLa PEG-Prom luciferase reporter, overnight; inhibition, % at 20 µM; actives 1.7% (n = 360,000);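 active means inhibition of at least 50% at 20 µM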
HIF-2a inh = HIF-2a reporter inhibitors, primary screen, luminescence, 786-0 RCC cells; 786-0 RCC cells HIF-2a reporter, luciferase luminescence, overnight; actives 0.72% (n = 360,000); inhibition, % at 18.8 µM;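 active means inhibition of the luminescence signal of 40% or more relative to plate controls, in a single-dose primary screen at 18.75 µM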
* hit, by the source's call. Compounds with a hit are over-represented: about 2.8% of the library has one in this group of screens.

What do the screens show for `COc1ccc(CNC(=O)Cn2nc([N+](=O)[O-])c(Br)c2C)cc1OC`?
MITF TRPM1 inh: -5.0; KKLEB cytotox: 9.8; Shn3 inh set2: -8.0; CF NFkB inh: -25.7; Peg3 prom inh: -0.7; HIF-2a inh: 15.6

How did CCOc1cc(N2CCOCC2)c(OCC)cc1NC(=O)c1ccc(OCc2c(C)noc2C)c(OC)c1 do in these assays?
MITF TRPM1 inh: -5.6; KKLEB cytotox: 15.2; Shn3 inh set2: 22.5; CF NFkB inh: -17.8; Peg3 prom inh: 50.5*; HIF-2a inh: 7.3

What do the screens show for `CCC(C)c1ccc(S(=O)(=O)N2CCN(C(=O)c3ccc(Cl)c(S(=O)(=O)N4CCOCC4)c3)CC2)cc1` (stereo not given)?
MITF TRPM1 inh: 30.0; KKLEB cytotox: 7.6; Shn3 inh set2: 89.7*; CF NFkB inh: 7.1; Peg3 prom inh: 20.2; HIF-2a inh: -9.4

Results for CN(Cc1ccc(Cl)cc1)C(=O)CCl ?
MITF TRPM1 inh: 9.1; KKLEB cytotox: -56.7*; Shn3 inh set2: -8.7; CF NFkB inh: 50.2*; Peg3 prom inh: 18.0; HIF-2a inh: -5.7

Results for Cc1nc2ccc([N+](=O)[O-])cc2nc1C ?
MITF TRPM1 inh: 15.1; KKLEB cytotox: 4.1; Shn3 inh set2: 17.7; CF NFkB inh: -12.6; Peg3 prom inh: 8.6; HIF-2a inh: 9.8

How did COc1cc([N+](=O)[O-])cc(/C=N/NC(=O)c2ccc(NC(=O)c3ccc(C)cc3)cc2)c1O do in these assays?
MITF TRPM1 inh: 71.6*; KKLEB cytotox: -75.3*; Shn3 inh set2: 62.3; CF NFkB inh: 82.0*; Peg3 prom inh: 46.9; HIF-2a inh: 28.2

What do the screens show for `COc1cc(C(=S)N2CCOCC2)cc(OC)c1OC(=O)c1ccc(F)cc1`?
MITF TRPM1 inh: -2.2; KKLEB cytotox: 5.7; Shn3 inh set2: -7.7; CF NFkB inh: -12.5; Peg3 prom inh: 9.2; HIF-2a inh: 17.5

Results for CCCC(O)(c1ccccc1)C(CN1CCOCC1)c1ccccc1 (stereo not given) ?
MITF TRPM1 inh: -3.0; KKLEB cytotox: -1.7; Shn3 inh set2: 0.8; CF NFkB inh: 13.4; Peg3 prom inh: 5.6; HIF-2a inh: 9.9

What do the screens show for `O=C(O)c1ccc(/C=N/NC(=O)c2cc(-c3cccs3)nc3ccccc23)cc1`?
MITF TRPM1 inh: -6.2; KKLEB cytotox: -8.2; Shn3 inh set2: -18.9; CF NFkB inh: 2.3; Peg3 prom inh: 65.0*; HIF-2a inh: -13.6

Results for CC(C)C[C@H]1CN([C@@H](CC(C)C)CN2CCCC2CN2C(=S)NC[C@@H]2Cc2ccc(O)cc2)C(=S)N1CC1CCCCC1 (stereo not given in full) ?
MITF TRPM1 inh: 20.2; KKLEB cytotox: 1.3; Shn3 inh set2: 49.1; CF NFkB inh: 18.8; Peg3 prom inh: 71.6*; HIF-2a inh: -9.9

How did CSc1ccccc1C(=O)N1CCC2(CC1)CC(=O)c1ccccc1O2 do in these assays?
MITF TRPM1 inh: -5.6; KKLEB cytotox: -7.0; Shn3 inh set2: 13.4; CF NFkB inh: 30.9; Peg3 prom inh: 18.5; HIF-2a inh: 12.1

Results for NC(=O)C1CCN(c2ncnc3c2c(-c2ccccc2)cn3-c2ccccc2)CC1 ?
MITF TRPM1 inh: -5.2; KKLEB cytotox: -2.7; Shn3 inh set2: -10.5; CF NFkB inh: 17.2; Peg3 prom inh: 61.5*; HIF-2a inh: 22.3

What do the screens show for `COc1cc2nc(NC(=O)c3ccccc3)sc(=O)c2cc1OC`?
MITF TRPM1 inh: -32.5; KKLEB cytotox: -18.3; Shn3 inh set2: 6.8; CF NFkB inh: 16.3; Peg3 prom inh: 19.0; HIF-2a inh: -31.6

How did O=C1C=CC(=O)c2c(O)c(N3CCN(CCOCCO)CC3)c(Br)c(O)c21 do in these assays?
MITF TRPM1 inh: 96.6*; KKLEB cytotox: 2.5; Shn3 inh set2: 92.9*; CF NFkB inh: 5.7; Peg3 prom inh: 53.5*; HIF-2a inh: 86.7*

How did N#Cc1ccccc1OCC(=O)Nc1ccccc1C(=O)NC1CC1 do in these assays?
MITF TRPM1 inh: 19.8; KKLEB cytotox: 0.7; Shn3 inh set2: 8.1; CF NFkB inh: 27.7; Peg3 prom inh: 1.2; HIF-2a inh: 2.0
